Rows were chosen to be rich in hits. Some 21% of all compounds tested hit in one or more screens of this group.
Pf growth 48h – Primary qHTS for delayed death inhibitors of the malarial parasite plastid, 48 hour incubation | P. falciparum luciferase growth in erythrocytes, 48 h | Potency, µM (top dose mostly 28.7 µM), without a hit: top-dose activity change, negative = inhibition, most hits filed as inhibitors | 310,000 compounds, 5.9% hits; also: potency is read from the fitted curve at half-maximal effect; % is scaled to controls: 0 for no effect and ±100 for the full control effect
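Here the parasites carry a stable luciferase gene and grow inside erythrocytes in Albumax-based RPMI medium with compound for one erythrocytic cycle. Activity is scored as loss of luminescent signal.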
Shiga inhibitor – A qHTS for Small Molecule Inhibitors of Shiga Toxin | Vero cells, Shiga toxin protein synthesis inhibition reporter | inhibition, % at 38.7 µM | 290,000 compounds, 9.2% hits | AID 2315, 2010; in the data active = inhibition mostly above about 28%, no sharp cut-off; inactive = mostly below about 43%; also: 0% is about no effect
Pf growth 96h – Primary qHTS for delayed death inhibitors of the malarial parasite plastid, 96 hour incubation. P. falciparum luciferase reporter growth, 96 h. Potency, µM (series often up to 28.7 µM), without a hit: at the highest dose activity change, negative = inhibition, most hits filed as inhibitors. 320,000 compounds, 6.9% hits. AID 504834, 2011; also: potency is read from the fitted curve at half-maximal effect; % is scaled to controls: 0 for no effect and ±100 for the full control effect
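Infected RBCs, 2% Hct / 0.05% parasitemia final; luciferase-reporter P. falciparum; cpd 96 h, 37 C, 5% CO2; luciferase detection reagent; luminescence.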
AMA1-RON2 inh – qHTS for Inhibitors of AMA1-RON; Towards Development of Antimalarial Drug Lead: Primary Screen; AID 720542, 2013; 360,000 compounds, 0.2% hits; AlphaScreen AMA1-biotinylated RON2 peptide binding; Potency, µM (top dose mostly 58.2 µM), inactives show top-dose activity change, negative = inhibition, hits mostly inhibitors; Plasmodium falciparum AMA1 (3D7) - RON2 peptide interaction;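 also: potency is read from the fitted curve at half-maximal effect; 0% = vehicle wells and -100% = peptide control; nearly all actives have a fitted effect of over 45% in size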
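AMA1 (3D7) with his tag at 25 nM final met compounds first, then biotinylated RON2 peptide at 25 nM; detection used donor plus acceptor beads, 10 µg/mL apiece, read by AlphaScreen after 30 min at room temperature.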
CHX counter – Cycloheximide Counterscreen for Small Molecule Inhibitors of Shiga Toxin | cell reporter, cycloheximide protein synthesis inhibition counterscreen | max response, % | 300,000 compounds, 12% hits | AID 2314, 2010; in the data active = max response mostly above about 13%, no sharp cut-off; inactive = mostly below about 14%; also: read at 38.3 µM for the half of the compounds with a filed dose; 0% is about no effect
HCV inh – qHTS Assay for Inhibitors of Hepatitis C Virus (HCV). Potency, µM (titrated, usually from 41.8 µM), without a hit: top-dose activity change, negative = inhibition, hits mostly inhibitors. AID 651820, 2012. 340,000 compounds, 3.4% hits. Huh7.5.1 HCVcc-Cre infection, luciferase reporter, 44 h; also: potency is read from the fitted curve at half-maximal effect; % is scaled to controls: 0 for no effect and ±100 for the full control effect
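Luciferase read-out (15 sec integration) after a 15 min room-temperature substrate step quantifies HCVcc-Cre infection. Cells, 1,000 per well, had compound added 4 h post-plating, then virus at ~0.5 moi, and were cultured 44 h.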
HCV inh confirm – qHTS Assay for Inhibitors of Hepatitis C Virus (HCV): Confirmation Assay for Cherry-picked Compounds; shares compounds with HCV inh; HCVcc-Cre infectious virus cell assay, luciferase, inhibition; Potency, µM (titrated, usually from 41.8 µM), for inactives: at the top dose activity, negative = inhibition, actives largely listed as inhibitors; 640 compounds, 78% hits; also: potency is read from the fitted curve at half-maximal effect; nearly all actives have a fitted effect of over 80% in size
HCV cytotox – qHTS Assay for Inhibitors of Hepatitis C Virus (HCV): Cytotoxicity Counterscreen for Cherry-picked Compounds; Potency, µM (titrated, usually from 41.8 µM), for inactives: at the top dose activity change, negative = cytotoxicity, actives largely listed as inhibitors; AID 720576, 2013; HCV host cell line cytotoxicity counterscreen; shares compounds with HCV inh; 640 compounds, 22% hits;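 also: potency is read from the fitted curve at half-maximal effect; 44 h compound exposure; % is scaled to controls: 0 for no effect and ±100 for the full control effect; nearly all actives have a fitted effect of over 55% in size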
Active calls of the source: *. Unless noted, calls follow the shape of the dose curve; as a rule, active = well fitted curve in the direction sought with a large enough effect; inconclusive = small, poorly fitted or top-dose-only effect, or another doubt; inactive = no such curve, though single readings can be large; an effect the other way counts as inactive or inconclusive.

How did CN1CCN(CC#CCn2c3ccccc3c3ccccc32)CC1 do in these assays?
Pf growth 48h: inconclusive; Shiga inhibitor: 27; Pf growth 96h: 217%; AMA1-RON2 inh: -13%; CHX counter: -1; HCV inh: 4µM*; HCV inh confirm: 7µM*; HCV cytotox: 13%

Results for CCCCOCCCNC(=O)C[C@@H]1C[C@@]2(C(=O)OC)CC(C)(C)CC=C2N(CCc2ccc(OC)c(OC)c2)C1=O ?
AMA1-RON2 inh: -5%

Results for COc1cc2c(cc1NC(=O)COC(=O)[C@@H](NS(=O)(=O)c1cccc(Cl)c1)C(C)C)oc1ccccc12 ?
Pf growth 48h: 54%; Shiga inhibitor: 23; Pf growth 96h: 76%; AMA1-RON2 inh: -20%; CHX counter: 13*; HCV inh: inconclusive; HCV inh confirm: 13µM*; HCV cytotox: 31%

Results for COc1ccccc1NC(=O)C(C)OC(=O)c1cc2ccccc2[nH]1 (stereo not drawn) ?
Pf growth 48h: 9.3µM*; Pf growth 96h: inconclusive; AMA1-RON2 inh: -5%; HCV inh: inconclusive; HCV inh confirm: 7.9µM*; HCV cytotox: 18µM*

How did Cc1ccc(C)c(CNc2ccc(S(=O)(=O)N3CCCCC3)cc2)c1 do in these assays?
Pf growth 48h: 12µM*; Pf growth 96h: inconclusive; AMA1-RON2 inh: 0%; HCV inh: 4.5µM*; HCV inh confirm: 25µM*; HCV cytotox: 31µM*

Results for COC(=O)C1=C(c2ccc3ccccc3c2)C[C@@H]2CC[C@H]1N2C(=O)N1CCCCC1 ?
Pf growth 48h: inconclusive; Pf growth 96h: inconclusive; AMA1-RON2 inh: -2%; HCV inh: 7.9µM*; HCV inh confirm: 11µM*; HCV cytotox: 11µM*

What do the screens show for `CC(=O)Nc1ccc(-c2csc(N/N=C(/C)c3ccccc3)n2)cc1`?
Pf growth 48h: inconclusive; Shiga inhibitor: 18; Pf growth 96h: inconclusive; AMA1-RON2 inh: 50%; CHX counter: 12; HCV inh: 1.3µM*; HCV inh confirm: 6.3µM*; HCV cytotox: -22%

How did Oc1ccccc1N=Nc1nc(-c2ccccc2)c(-c2ccccc2)[nH]1 do in these assays?
Shiga inhibitor: 14; Pf growth 96h: 2.1µM*; AMA1-RON2 inh: inconclusive; CHX counter: -2; HCV inh: 3.5µM*; HCV inh confirm: 7.9µM*; HCV cytotox: -43%

How did C/C(=N\NC(=O)C(C)n1nc(C)c([N+](=O)[O-])c1C)c1ccccc1O (stereo not drawn) do in these assays?
Pf growth 48h: 9.3µM*; Shiga inhibitor: -20; Pf growth 96h: inconclusive; AMA1-RON2 inh: 86%; CHX counter: 5; HCV inh: 2.5µM*; HCV inh confirm: 7.9µM*; HCV cytotox: inconclusive

How did CC1=Nc2ccccc2/C1=C\c1nc(-c2ccccc2)oc1O do in these assays?
Shiga inhibitor: -7; Pf growth 96h: -16%; AMA1-RON2 inh: -11%; CHX counter: 0; HCV inh: inconclusive

How did Cc1cccc(NC(=O)COC(=O)c2cccs2)c1C do in these assays?
Pf growth 48h: 22%; Shiga inhibitor: -8; Pf growth 96h: 24%; AMA1-RON2 inh: 0%; CHX counter: 5; HCV inh: 8%

Screening data (PubChem)
